# Compound activity: PubChem, National Center for Advancing Translational Sciences (NCATS)
# ALOX12 inhib = 12-hLO (ALOX12) enzyme inhibition; Potency, µM (titrated, usually from 57.1 µM), for the others: at the top dose activity change, negative = inhibition, most hits filed as inhibitors; P18054; 0.12% of 150,000 active; AID 1452; purified 12-hLO, xylenol orange hydroperoxide absorbance; also: potency is read from the fitted curve at half-maximal effect; nearly all actives have a fitted effect of over 55% in size
#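 Lipoxygenase turnover measured by absorbance at 573 and 405 nm after Fe-XO development. Human 12hLO 150 nM, arachidonate 40 uM, pH 7.0 Hepes buffer with detergent; 15 min compound preincubation, 30 min reaction.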
# ALDH1A1 inh = ALDH1A1 (human) enzyme inhibition | P00352 | Purified ALDH1A1, NADH fluorescence, propionaldehyde substrate | Potency, µM (top dose mostly 75.3 µM), for inactives: at the top dose activity, negative = inhibition, usual class: inhibitors | AID 1030 | 7.3% of 220,000 active; active = well fitted inhibition curve with a large enough effect, not every such curve was filed as active; inconclusive = small, poorly fitted or top-dose-only effect, or another doubt; inactive = no such curve, though single readings can be large or run the other way;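 also: potency is read from the fitted curve at half-maximal effect; plate controls were no enzyme wells and a reference inhibitor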
# HPGD block = inhibitors of human 15-hydroxyprostaglandin dehydrogenase (HPGD). 4.3% of 150,000 active. Potency, µM, without a hit: at the top dose activity change, negative = inhibition, usual class: inhibitors. purified HPGD, NADH fluorescence kinetic, PGE2 substrate; active = well fitted inhibition curve with a large enough effect, not every such curve was filed as active; inconclusive = small, poorly fitted or top-dose-only effect, or another doubt; inactive = no such curve, though single readings can be large or run the other way; also: potency is read from the fitted curve at half-maximal effect
# Target sequence (P15428 whole entry, looked up): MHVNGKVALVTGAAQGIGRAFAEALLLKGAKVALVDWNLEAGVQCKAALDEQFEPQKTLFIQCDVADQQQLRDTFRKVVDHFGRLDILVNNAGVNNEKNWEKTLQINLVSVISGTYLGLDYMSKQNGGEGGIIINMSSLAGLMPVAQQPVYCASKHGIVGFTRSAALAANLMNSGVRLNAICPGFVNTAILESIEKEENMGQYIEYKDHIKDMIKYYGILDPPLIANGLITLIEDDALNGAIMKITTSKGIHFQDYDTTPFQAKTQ
#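 NADH formation kinetics: reaction with 30 uM PGE2 and 1 mM NAD+ (final), 20 nM enzyme, Tris-HCl pH 8 with Tween 20, after 15 min compound preincubation at room temperature. Fluorescence change, last versus first of five reads.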
# PNC assembly inh = perinucleolar compartment assembly inhibition | PC3M PTB-GFP, PNC prevalence imaging, 16 h; hits give low values | activity change (PNC), negative = inhibition, % at 10 µM | 3.1% of 140,000 active | AID 2417;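 active = readout at or below -70, meaning at least 70% loss of cells showing the perinucleolar compartment, a nuclear body marking cancer cells; inconclusive = readout between -30 and a set limit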;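 also: plate controls were DMSO wells for no effect and camptothecin positive control wells for full effect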
#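 PC3M cells stably expressing PTB-GFP, 750–1000 cells/well, treated 16 h at 37 °C with compound (23 nl of library stock), in duplicate. After paraformaldehyde fixation and Hoechst stain, imaged at 20x; PNC prevalence scored by image analysis.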
# GLA spleen mod = alpha-galactosidase A (human) modulation. human spleen homogenate, 4MU-alpha-Gal fluorescence, 40 min. Potency, µM (highest dose often 80 µM), for inactives: at the highest dose activity change, negative = inhibition, most hits filed as inhibitors. P06280. AID 2107. 0.008% of 240,000 active;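 also: potency is read from the fitted curve at half-maximal effect; 0% = enzyme with vehicle and -100% = no enzyme basal signal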
#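 Human spleen homogenate (1 ug) was the enzyme source, with 4-methylumbelliferyl-alpha-D-galactopyranoside (1 mM final) in pH 5.0 citrate buffer with 0.01% Tween-20. Compounds were titrated; after 40 min at 37C, NaOH/glycine stop, 4-MU fluorescence read; AC50 from Hill fits.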
# GLA inh pH 4.5 = alpha-galactosidase A (human) inhibition, pH 4.5; P06280; activity change, negative = inhibition, % at 105 µM; purified enzyme, 4-MU-alpha-Gal fluorescence, pH 4.5; 230,000 tested, under 10 active;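 also: 0% = full activity with enzyme and -100% = basal without enzyme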
# Target sequence (P06280 whole entry, looked up): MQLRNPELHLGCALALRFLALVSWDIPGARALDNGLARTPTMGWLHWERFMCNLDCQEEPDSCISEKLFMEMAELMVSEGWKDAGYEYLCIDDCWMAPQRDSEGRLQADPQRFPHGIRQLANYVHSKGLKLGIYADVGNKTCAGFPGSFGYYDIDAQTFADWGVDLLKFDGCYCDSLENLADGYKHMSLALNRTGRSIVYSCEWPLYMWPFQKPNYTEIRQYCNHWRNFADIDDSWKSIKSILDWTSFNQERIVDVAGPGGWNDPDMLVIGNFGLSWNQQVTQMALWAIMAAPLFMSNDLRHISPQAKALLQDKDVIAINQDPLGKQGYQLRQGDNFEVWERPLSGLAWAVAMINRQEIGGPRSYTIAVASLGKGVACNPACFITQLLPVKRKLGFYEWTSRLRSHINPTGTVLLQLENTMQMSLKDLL
# * = called active by the depositor; ? = inconclusive; nt = not tested or not shown; [ ] = another dose, or the depositor's remark. An excerpt weighted towards active compounds, which were near 10% of everything screened. Unless noted, calls follow the shape of the dose curve; as a rule, active = well fitted curve in the direction sought with a large enough effect; inconclusive = small, poorly fitted or top-dose-only effect, or another doubt; inactive = no such curve, though single readings can be large; an effect the other way counts as inactive or inconclusive. Unless noted, % is scaled to controls: 0 for no effect and ±100 for the full control effect.
SMILES,ALOX12 inhib,ALDH1A1 inh,HPGD block,PNC assembly inh,GLA spleen mod,GLA inh pH 4.5
Cc1ccc(-n2nnnc2SCC(=O)NNC(=O)c2ccco2)c(C)c1,-9.3%,?,-5.8%,42.4,-6.8%,-21.9
FC(F)(F)c1cc(NC(=S)Nc2ccc3cc4ccccc4cc3c2)cc(C(F)(F)F)c1,nt,-9.2%,-16.6%,nt,-6.5%,-1.5
COC(=O)[C@H](COC(C)(C)C)NC(=O)O[C@@H]1C(=O)c2cc(Br)ccc2O[C@H]1c1cccc(OC)c1,nt,10.9%,-8.8%,nt,6.6%,-7.4
CN(C)c1ccc(CN(C(=O)COc2ccccc2)C2CCS(=O)(=O)C2)cc1 (stereo not drawn),-1.2%,3.98µM*,-22.0%,24.5,0.5%,-8.5
COc1ccc(COC(=O)N/N=C2/C[C@@H](O)[C@@H](O)[C@@H]3[C@@H]4C(=O)N(C[C@@H]5CCCO5)C(=O)[C@H]4CC[C@H]23)cc1,nt,-2.6%[13.5 µM],nt,nt,2.8%[17.5 µM],nt
CCOC(=O)N1CCN(C(=O)CSCc2nc(-c3ccccc3F)oc2C)CC1,10.3%,22.4µM*,-19.2%,38.6,-6.4%,0.0
CC(=O)N1CCc2cc(S(=O)(=O)NCCC(=O)N3CCN(c4ccccn4)CC3)ccc21,0.8%,2.2%,-9.3%,12.0,-1.9%,3.0
Cc1ccc(C2CC(c3ccccc3)n3ncnc3N2)cc1 (stereo not drawn),0.2%,-2.5%,-8.6%,-23.4,0.4%,4.3
C[C@H]1CN(CCO)CCN1c1ccccc1,2.8%[11.4 µM],6.8%[13.5 µM],-3.5%,nt,nt,nt
Oc1ccc(Cc2cc(Cl)cc(Cl)c2O)cc1Cl,-1.5%[11.4 µM],8.6%[13.5 µM],-12.8%,nt,nt,nt
COc1cccc2cc(/C(C)=N/Nc3nc(-c4cc(C)ccc4C)cs3)c(=O)oc12,0.7%,?,31.6µM*,7.6,0.1%,-3.5
COc1ccc(C(C)=O)cc1Cn1cnc2c(cnn2C)c1=O,nt,nt,nt,nt,5.5%,-15.6
CCCc1cc(Nc2ccccc2OCC)n2ncnc2n1,4.5%,10.3%,7.08µM*,9.6,-21.4%,3.8
COc1ccc(S(=O)(=O)N(CC(=O)N2CCN(c3ccccc3OC)CC2)c2ccccc2)cc1,2.2%,7.08µM*,-21.0%,22.5,11.1%,-18.3
CC(=O)OCC1CCCC2=C(C)C(=O)CCC21COC(C)=O (stereo not drawn),-1.0%,4.8%,1.9%,-109.0*,4.4%,-3.1
O=C(CSc1nnc(-c2ccco2)n1Cc1ccccc1)NC(=O)NCc1ccccc1,-10.5%,-13.0%,-10.0%,-92.5*,-9.5%,-9.4
Cc1cc(C)c(C#N)c(OCC(=O)c2ccc(Br)cc2)n1,-10.4%,?,-18.5%,11.8,-5.1%,-0.7
O=C(CCc1c[nH]c2ccccc12)NCC1CCCO1 (stereo not drawn),-2.0%,9.2%,14.1µM*,?,-5.0%,-5.3
COc1cc2oc(=O)c(Br)c(C)c2c(OC)c1OC,1.1%,12.6µM*,-13.0%,-14.6,2.7%,8.2
CCOc1ccc(C(=O)NC(=S)Nc2ccccc2N2CCC(C)CC2)cc1[N+](=O)[O-],-2.3%,?,-17.5%,?,3.4%,-8.9
COC(=O)C1CC(=O)c2sccc2C1 (stereo not drawn),0.0%,9.1%,-17.3%,-1.2,-2.8%,1.5
O=C(O)CCCC[C@@H]1CCSS1,nt,-8.2%,-11.1%,nt,2.4%,-0.1
CC(C)(C(O)c1ccc([N+](=O)[O-])cc1)[N+](=O)[O-] (stereo not drawn),nt,?,-3.5%,nt,10.6%,1.9
O=C(NC(=S)NNS(=O)(=O)c1ccccc1)c1ccc([N+](=O)[O-])cc1,-5.4%,?,?,?,0.8%,-0.9
CC(=O)Nc1ccccc1C(F)(F)F,nt,nt,nt,nt,4.9%,0.3
SMILES,ALOX12 inhib,ALDH1A1 inh,HPGD block,PNC assembly inh,GLA spleen mod,GLA inh pH 4.5
c1ccc(OCc2nn3c(-c4ccncc4)nnc3s2)cc1,-5.4%,8.4%,-28.1%,-6.6,2.2%,2.8
CC(C)CCN1C(=O)c2ccc(-c3nc4ccccc4c(=O)o3)cc2C1=O,7.4%,7.08µM*,?,10.5,13.3%,5.1
CCc1ccc(CCC(=O)Nc2ccc(C)c(C)c2)o1,31.3%,12.6µM*,-25.0%,-10.7,-0.6%,6.6
O=C(NCCN1C(=O)S/C(=C\c2ccccc2F)C1=O)C1CCCN1C(=O)c1cccs1 (stereo not drawn),2.5%,-5.9%,nt,22.9,-3.7%,-7.6
COc1ccc(O)c(-c2cc(-c3ccccc3[N+](=O)[O-])[nH]n2)c1,-0.1%,0.2%,22.4µM*,-24.5,8.6%,-1.4
C=CCc1cccc2cc(C(=O)NC3=C(C#N)CCC3)c(=O)oc12,-1.3%,0.891µM*,-10.0%,-124.4*,-3.7%,1.2
Cc1nn2c(N)c(C#N)cnc2c1-c1ccccc1,-5.3%,-2.2%,-4.3%,-81.8*,3.3%,1.9
CS(=O)(=O)Nc1cccc(-c2nccc(NCc3ccccc3)n2)c1,-3.6%,5.8%,-8.1%,nt,15.0%,6.3
COc1ccc(Cl)cc1N1C(=O)C2CCCN2C1c1ccc(F)cc1 (stereo not drawn),-0.6%,1.3%,-7.6%,-7.5,-9.1%,1.1
COc1cc(C#CC#CCN2CCCCC2)ccc1O,2.6%,1.58µM*,14.1µM*,?,18.5%,-3.7
Cc1cccc(OCCN2C(=O)C(=O)c3cccc(C)c32)c1,-0.1%,0.159µM*,-15.1%,-16.4,-0.9%,-4.1
Cc1ccccc1/C=C\C1=NCCN1,-3.5%,nt,nt,nt,nt,nt
CCOC(=O)C(C)Sc1nc2c(c(=O)[nH]c(=O)n2C)n1Cc1ccc(Cl)cc1 (stereo not drawn),-9.4%,17.8µM*,?,8.9,8.0%,-17.4
S=C(NCc1ccco1)Nc1ccc(Cl)cc1,-8.5%,?,17.8µM*,-24.7,-4.5%,-0.1
O=C(Nc1nc(-c2ccccc2)cs1)c1ccc2c(=O)n3c(nc2c1)CCCCC3,-2.2%,28.2µM*,nt,-3.0,-2.6%,-11.4
COc1ccccc1-n1c(-c2ccc(Cl)cc2)c[nH]c1=S,nt,?,nt,nt,-3.9%,-3.6
CCN(CC)CCNC(=O)CCn1c(=S)[nH]c2cc3c(cc2c1=O)OCO3,1.1%,16.8%,-14.7%,-1.2,-3.1%,0.6
COc1ccc(C(=O)CCNc2cccc(Cl)c2)cc1,1.4%,3.16µM*,-0.2%,-15.6,0.4%,-0.8
COc1ccccc1C(=O)Nc1onc(C)c1C#N,nt,?,nt,nt,-4.0%,4.0
COC(=O)c1ccc(S(=O)(=O)NCCSc2nnc3c4ccccc4n(C)c3n2)cc1,-4.9%,15.8µM*,?,15.7,0.2%,-7.0
O=C(/C=C/c1ccnc2ccccc12)c1cccs1,nt,28.2µM*,nt,nt,3.3%,1.5
